Data on 28 molecules can be found in PubChem BioAssay (Tox21).

Records with an inconclusive call do not appear. A number with no mark means an inactive call. Activity calls are given as the source filed them. Calls come from the whole dose curve.
% is set by controls: 0 for no effect and ±100 for the full control effect.

This assay deals with Vitamin D3 receptor (Homo sapiens) (UniProt P11473). Briefly: qHTS assay to identify small molecule agonists of the vitamin D receptor (VDR) signaling pathway (AID 743222). As to conditions: HEK293T VDR-UAS-bla, beta-lactamase FRET ratio, 16 h; series mostly up to 63.5 µM; activation: at the top concentration. From the text: National Center for Advancing Translational Sciences [NCATS]
Chain of Vitamin D3 receptor (Homo sapiens) (P11473 whole entry, looked up): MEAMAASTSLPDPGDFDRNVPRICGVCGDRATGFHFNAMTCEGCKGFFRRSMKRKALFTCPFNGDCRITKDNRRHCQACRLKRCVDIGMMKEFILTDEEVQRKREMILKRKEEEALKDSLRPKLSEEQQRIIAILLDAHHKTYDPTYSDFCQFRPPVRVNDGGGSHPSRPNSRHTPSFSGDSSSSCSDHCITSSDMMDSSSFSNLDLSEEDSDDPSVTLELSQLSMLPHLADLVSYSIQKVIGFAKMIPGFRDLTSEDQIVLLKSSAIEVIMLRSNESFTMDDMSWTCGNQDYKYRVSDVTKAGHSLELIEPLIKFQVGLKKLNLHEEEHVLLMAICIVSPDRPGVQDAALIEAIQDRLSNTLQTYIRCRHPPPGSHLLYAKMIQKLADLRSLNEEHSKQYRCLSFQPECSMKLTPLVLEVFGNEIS
NIH Chemical Genomics Center [NCGC]
U.S. Environmental Protection Agency [EPA]
National Institutes of Environmental Health Sciences [NIEHS]
National Toxicology Program [NTP]
U.S. Food and Drug Administration [FDA]
The vitamin D receptor (VDR), a member of nuclear hormone receptor superfamily, plays a critical role in calcium homeostasis and bone metabolism. It is also involved in cell differentiation and growth, and thrombogenicity.
Tox21 Assay Protocol Summary:
VDR-bla cells were dispensed at 2,000 cells/6 uL/well into black wall/clear-bottom 1536-well plates using a Multidrop Combi (Thermo Fisher Scientific, Waltham, MA) dispenser. After the assay plates were incubated at a 37C and 5% CO2 for 4 h, 23 nL of compounds dissolved in DMSO, positive controls or DMSO only was transferred to the assay plate by a Pintool station (Kalypsys, San Diego, CA). The plates were incubated at 37C and 5% CO2 for 16 h. After 1 uL of LiveBLAzerTM B/G FRET substrate was added using a Bioraptr Flying Reagent Dispenser (FRD) workstation (Beckman Coulter, Indianapolis, IN, USA), the plates were incubated at room temperature for 2 h, and fluorescence intensity was measured by an Envision plate reader (PerkinElmer, Shelton, CT).
On the technique in general: qHTS replaces the single test concentration by a dilution series.
Consider `CCn1cc[n+](C)c1C`, for which the result was inactive.

Regarding `Cc1cc(Cl)ccc1OCC(=O)O`, the outcome was inactive.

As for `Cc1cc(-c2ccc(N)c(C)c2)ccc1N`, the result was inactive.

`C=CCOC(Cn1ccnc1)c1ccc(Cl)cc1Cl` (stereo not drawn): the outcome was inactive.

Take `OCCOc1ccccc1`: the outcome was inactive.

For the molecule `CCNc1nc(Cl)nc(NCC)n1`, the result was inactive.

For the molecule `CNC`, the result was inactive.

With `C[N+](C)(C)Cc1ccccc1`, the outcome was inactive.

On to `Oc1ccccc1-c1ccccc1`, for which the outcome was inactive.

As for `CCCCCCCCn1cc[n+](C)c1`, the outcome was inactive.

For `CC(Cl)(Cl)C(=O)O`, the outcome was inactive.

On to `Oc1cccc2cccnc12`, for which the “activation” value is 14.5%.

`CCCCCCCCCCCCCCCCn1cc[n+](C)c1`: the “activation” value is 3.26%.

Take `O=C(O)CC(O)(CC(=O)O)C(=O)O`: the result was inactive.

For the molecule `O=C(O)CCl`, the outcome was inactive.

`CC[N+](CC)(CC)CC`: the result was inactive.

For `O=C(O)C(Cl)(Cl)Cl`, the result was inactive.

For `Nc1ccc(-c2ccc(N)c(Cl)c2)cc1Cl`, the outcome was inactive.

On to `C1CCC(NC2CCCCC2)CC1`, for which the outcome was inactive.

Turning to `CC(=O)[O][Hg][c]1ccccc1`, the result was inactive.

With `N#CS`, the outcome was inactive.

With `Nc1ccccc1`, the outcome was inactive.

In the case of `Nc1ccc(-c2ccc(N)cc2)cc1`, the result was inactive.

Take `O=P1(N(CCCl)CCCl)NCCCO1` (stereo not drawn): the outcome was inactive.

Turning to `CCCC[N+]1(C)CCCCC1`, the result was inactive.

For the molecule `COP(=O)(OC)C(O)C(Cl)(Cl)Cl` (stereo not drawn), the outcome was inactive.

As to `COCC(=O)N(c1c(C)cccc1C)C(C)C(=O)OC` (stereo not drawn), the result was inactive.

Turning to `O=C(O)COc1ccc(Cl)cc1Cl`, the result was inactive.
